An excerpt weighted towards active compounds, which were near 4.6% of everything screened.
hcDAF12 agonist: activators of H. contortus DAF-12 nuclear receptor. HEK293 hcDAF-12 lit1-tk-luc reporter, luminescence; 0% DMSO, 100% Δ7-dafachronic acid. activation, % at 6.8 µM. 370,000 compounds, 1.4% hits;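 active means activation above the mean of all tested compounds plus 3 SD, cut at about 5.5% in these data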;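 further: 100% = response to 3 µM Δ7-dafachronic acid high control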
DAX1 inh-1: blocks DAX1 repression of SF-1 activated StAR promoter | HEK293T StAR-luciferase reporter, SF-1/DAX-1 repression relief | AID 652010 | 370,000 compounds, 1.1% hits | inhibition, % at 6.8 µM;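 active means inhibition above the mean over all tested compounds plus 3 SD, cut at about 3.6% in these data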;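 further: 0% = DAX-1 cells with DMSO and 100% = cells lacking DAX-1 with DMSO; higher inhibition means more luminescence from relief of DAX-1 repression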
Wee1 degr inh: inhibitors of human Wee1 degradation | AID 1321 | 220,000 compounds, 1.2% hits | HeLa Luc-Wee1K328M stability, luciferase luminescence; 100% = proteasome inhibitor MG132 effect | P30291 | reporter increase, % at 5 µM;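 active means activation above the mean of all tested compounds plus 3 SD, set per screening run, cut at about 8.8% in these data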;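 further: cells exposed to compound for 20 h before luminescence read; 0% = DMSO alone and 100% = MG132 at 30 µM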
hgDAF12 agonist: agonists of H. glycines DAF-12 nuclear receptor; HEK293 GAL4-hgDAF12 UAS-luciferase reporter, agonist luminescence; normalized to butyrate control; activation, % at 6.8 µM; 370,000 compounds, 1.8% hits; AID 687014;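 active means activation above a cutoff set at the mean of all screened compounds plus 3 SD, cut at about 10% in these data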;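 further: 0% = DMSO wells and 100% = sodium butyrate wells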
DAX1 inh-2: inhibits human nuclear receptor DAX1. HEK293 Gal4-DAX1 luciferase reporter, luminescence. inhibition, % at 6.75 µM. 340,000 compounds, 0.99% hits. P51843;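 active means inhibition above the mean over all tested compounds plus 3 SD, cut at about 4.2% in these data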;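 further: 0% = DAX1-transfected cells with DMSO and 100% = empty-vector control cells with DMSO; inhibition shows as a rise in luminescence from relieved DAX1 repression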
Target sequence (P51843 207-470 limits assumed): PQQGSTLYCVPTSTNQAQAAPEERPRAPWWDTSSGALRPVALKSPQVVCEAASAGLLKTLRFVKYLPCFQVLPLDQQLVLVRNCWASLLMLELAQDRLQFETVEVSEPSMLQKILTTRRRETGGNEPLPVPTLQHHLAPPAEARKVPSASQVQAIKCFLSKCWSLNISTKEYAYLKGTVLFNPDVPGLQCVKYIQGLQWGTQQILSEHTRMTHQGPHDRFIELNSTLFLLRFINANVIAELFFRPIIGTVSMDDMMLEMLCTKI
ssDAF12 agonist: activators of S. stercoralis DAF-12 nuclear receptor. HEK293 ssDAF-12/GRIP1 lit1-tk-luc reporter, luminescence; % of 3 µM dafachronic acid response. 370,000 compounds, 1% hits. activation, % at 6.8 µM. AID 652126;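 active means activation above the mean over all tested compounds plus 3 SD, cut at about 0.9% in these data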;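 further: 0% = DMSO-only wells and 100% = 3 µM delta7-dafachronic acid wells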
LXRb hcDAF ctr: counter-screen for hcDAF-12 agonists: agonists of human LXR-beta | HEK293 Gal4-LXR tk-luc reporter, luminescence, 24 h; normalized: DMSO 0%, positive control 100% | AID 743027 | activation, % at 6.8 µM | 3,400 tested, under 10 active | shares compounds with hcDAF12 agonist;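 active means mean percent activation of the reporter above a cutoff set as the average over tested compounds plus their standard deviation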
hcDAF12 conf: confirmation of H. contortus DAF-12 agonists; shares compounds with hcDAF12 agonist; HEK293 hcDAF-12 lit1-tk-luc reporter, luminescence; % of Δ7-dafachronic acid response; activation, % at 6.8 µM; 3,400 compounds, 61% hits;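 active means mean activation across triplicate tests above the threshold derived from the earlier primary screen, cut at about 5.5% in these data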;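 further: 0% = DMSO only wells and 100% = 3 µM Δ7-dafachronic acid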
hgDAF12 ag: hgDAF-12 agonism, confirmation assay | shares compounds with hgDAF12 agonist | HEK293 GAL4-hgDAF12 luciferase reporter, agonist mode; percent of butyrate response | activation, % at 6.8 µM | 3,300 compounds, 80% hits;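 active means mean activation over triplicate wells above the hit cutoff derived from the earlier primary screen, cut at about 11% in these data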;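 further: 0% = DMSO low control and 100% = 2 mM sodium butyrate high control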
LXR ag 2: activates human LXR-beta, counter-screen for DAF-12 agonists; activation, % at 6.8 µM; shares compounds with hgDAF12 agonist; AID 743051; HEK293 Gal4-LXR luciferase reporter, 24 h; 3,300 tested, under 10 active;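 active means mean activation of the triplicate above a set limit carried over from the primary screen, none filed active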
* marks the source's active call; other numbers are inactive results; · = no result shown.

SMILES	hcDAF12 agonist	DAX1 inh-1	Wee1 degr inh	hgDAF12 agonist	DAX1 inh-2	ssDAF12 agonist	LXRb hcDAF ctr	hcDAF12 conf	hgDAF12 ag	LXR ag 2
CCOc1ccc(NC(=O)c2nsc(Cl)c2Cl)cc1	7.2*	4.4*	4	18*	4	0.9*	1	6.6*	18*	1
Cc1ccc2oc(-c3ccco3)nc2c1	2	1	-1	2	1	-1	·	·	·	·
COCCN1Cc2c(sc(C)c2C)N(C(=O)c2ccccc2)C1	9.2*	2	-4	14*	2	1.7*	0	3	8	0
CSc1ccc(NC(=O)Nc2cc(C)ccn2)cc1	7.0*	3	5	19*	2	0.9*	2	9.5*	18*	1
C=CCNc1ncnc2c1ncn2[C@H]1CN(Cc2cccs2)C[C@@H](CO)O1	-1	0	·	2	·	-1	·	·	·	·
CCOC(=O)/C(=N\Nc1ncnc2ccccc12)c1ccc(C)cc1	19*	2	·	21*	0	2.5*	2	19*	20*	1
COc1ccccc1-c1noc(-c2cc(OC)c(OC)c(OC)c2)n1	-2	0	3	-1	1	-1	·	·	·	·
CN(C)CCN(C)C1CN(Cc2ccccc2)S(=O)(=O)C1 (centres undefined)	-1	1	·	-2	·	-1	·	·	·	·
Cc1sc(NC(=O)c2ccco2)nc1-c1ccccc1	7.8*	3	0	14*	4	1	1	7.9*	18*	1
N#CC1=C(O)CCCn2c1nc1ccccc1c2=O	0	1	-1	-1	0	-1	·	·	·	·
Cc1ccc(C2CC(=O)N(c3ccc(F)cc3)C3=C2C(=O)CCC3)cc1 (centres undefined)	-1	1	-4	-1	0	0	·	·	·	·
Cc1cc2ncc(-c3ccccc3)nc2cc1C	14*	3	·	19*	5.0*	1.7*	2	11*	23*	1
CC(OC(=O)c1ccc([N+](=O)[O-])o1)C(=O)Nc1nc(-c2ccc(F)c(F)c2)cs1 (centres undefined)	1	0	·	10	0	0	·	·	·	·
O=C(Nc1ccc(Cl)cc1)Nc1cccc2nsnc12	12*	1	2	15*	2	1.3*	1	11*	20*	1
Nc1c(C(=O)N2CCOCC2)sc2nc3c(cc12)CCCC3	6.9*	3	·	14*	-3	0	1	7.1*	3	1
O=[N+]([O-])c1ccc2nc(-c3ccc(Cl)cc3)[nH]c2c1	9.9*	4.1*	5	22*	4	1.2*	1	5.9*	20*	1
Oc1ccc(-c2csc(-c3c[nH]c4ccccc34)n2)c(O)c1	8.3*	3	1	14*	3	2.7*	1	9.2*	17*	1
Cc1ccc(C)c(NS(=O)(=O)c2ccc(NC(=O)CSc3ccc(Cl)cc3)cc2)c1	-2	0	-1	-2	-1	-1	·	·	·	·
c1ccc(Nc2nc(-c3ccccc3)ns2)cc1	16*	2	·	22*	2	2.0*	2	9.5*	29*	1
COc1ccc(CN(C)C(=O)Cn2ccc(N)nc2=O)cc1OC	4	0	·	0	0	-1	·	·	·	·
COC(=O)c1ccc(N=NNc2cccc(Br)c2)cc1	7.9*	3	1	15*	0	0	1	7.1*	16*	0
CC(C)n1cnc2cc(NCc3nc4ccccc4n3C)ccc21	6.7*	2	2	14*	1	-1	1	6.1*	11*	1
Cc1cc(C(=O)COC(=O)c2ccc(O)cc2)c(C)n1CC(F)(F)F	8.9*	4.2*	·	15*	2	1	1	7.3*	18*	1
Cc1ccc(NC(=O)CCC(=O)NN=Cc2ccc(C)o2)c(C)c1	-2	0	·	-1	·	-1	·	·	·	·
Cc1ccc(Cc2cnc(NC(=O)c3cccs3)s2)cc1	10*	3.8*	4	15*	2	1.5*	2	7.3*	18*	1
SMILES	hcDAF12 agonist	DAX1 inh-1	Wee1 degr inh	hgDAF12 agonist	DAX1 inh-2	ssDAF12 agonist	LXRb hcDAF ctr	hcDAF12 conf	hgDAF12 ag	LXR ag 2
Cc1ccc(NC(=O)/C=C/c2cccs2)c([N+](=O)[O-])c1	6.8*	1	0	14*	2	-1	1	6.5*	19*	1
COc1ccc([C@H]2C[C@@H](n3cc(-c4ccc(F)cc4)nn3)[C@H](O)CN2CC2CCCCC2)cc1	1	0	·	1	1	-1	·	·	·	·
CC(C)COC(=O)N(C)C[C@@H]1OCc2cnnn2CCCC(=O)N([C@H](C)CO)C[C@@H]1C	1	-1	·	0	2	-1	·	·	·	·
O=C(Cc1c(F)cccc1Cl)NC1CCN(Cc2ccccc2)CC1	0	2	·	-2	1	-1	·	·	·	·
Clc1cccc(CSc2nc3ccncc3[nH]2)c1	1	2	1	4	0	0	·	·	·	·
CCOc1ccc(NC(=O)CN(c2ccc(OC)cc2)S(C)(=O)=O)cc1	2	2	0	5	0	-1	·	·	·	·
O=C(O)Cn1c(O)c(C2=c3ccccc3=NC2=O)sc1=O	5	0	·	2	0	0	·	·	·	·
C[C@@H]1C[C@@H]2O[C@H]2CCCCC(=O)Cc2cc(O)cc(O)c2C(=O)O1	-7	-4	·	-13	·	-3	·	·	·	·
Cc1cccc(/C(N)=N/OC(=O)c2cccs2)c1	7.9*	3	3	15*	4	1.8*	1	5.7*	17*	1
Cc1cc(C(=O)CN2CCCCC2)c(C)n1-c1ccc(F)cc1	1	1	-2	5	2	-1	·	·	·	·
Oc1ccc(/C=N/Nc2ncnc3nc[nH]c23)cc1	0	0	-3	7	3	0	·	·	·	·
Cc1ccc(C)c(NC(=O)CN(C)C(=O)c2cccc(S(=O)(=O)N3CCCC3)c2)c1	-1	-1	·	-1	0	0	·	·	·	·
Cc1cccc(NC(=S)c2nc3ccccc3s2)c1	8.8*	2	3	13*	2	2.1*	1	9.9*	16*	1
CC(C)C(Cl)=NOC(=O)Nc1ccc(S(N)(=O)=O)cc1	0	0	·	2	3	-1	·	·	·	·

High-throughput results: PubChem BioAssay, The Scripps Research Institute Molecular Screening Center
